# Assay results from PubChem BioAssay.
# Results filed as inconclusive are left out. The source made the active and inactive calls. Unless noted, the limit is not given here; nearly all actives have AC50 up to about 26 µM.
# Columns and labels:
# [1] = viability loss in pontine glioma line – cell-based, SU-DIPG-XIII, MIPE5.0, CellTiter-Glo, qHTS, dose response (AID 1347064; cut-off not given, nearly all actives have AC50 up to about 23 µM;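 as to AC50: cells exposed to compound for 48 hours before the viability read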); conditions: CellTiter-Glo ATP luminescence
# [2] = viability loss in pontine glioma line – cell-based, SU-DIPG-XXV, MIPE5.0, CellTiter-Glo, qHTS, dose response (AID 1347065); conditions: CellTiter-Glo ATP luminescence;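 also: cells exposed to compound for 48 hours before ATP readout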
# [3] = viability loss in pontine glioma line – cell-based, SU-DIPG-IV, MIPE4.0, CellTiter-Glo, qHTS, dose response (AID 1347063; cut-off not given, nearly all actives have AC50 up to about 30 µM;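 also: compound exposure lasted 48 hours before the viability readout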); conditions: CellTiter-Glo ATP luminescence
# [4] = JHH-DIPG-1 glioma cell viability, MIPE5.0 library, CellTiter-Glo luminescence, qHTS (AID 1347067); conditions: JHH-DIPG-1 glioma viability, CellTiter-Glo ATP luminescence;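 also: cells exposed to compound for 48 hours before readout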
# [5] = growth inhibition of DIPG cells – cell-based, MIPE5.0 library, qHTS (AID 1347068; cut-off not given, nearly all actives have IC50 up to about 30 µM;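 as to IC50: cells exposed to compound for 48 hours before viability readout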); conditions: SU-DIPG-XXV viability
# [6] = viability loss with induced miR-34 in A549 – imaging, A549 dox-inducible miR-34, nuclei and caspase counts, primary screen (AID 1347080;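 active = compounds whose cell count with miR-34 switched on is under 0.7 times the count with it off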); conditions: A549 miR-34 inducible, Hoechst nuclei count, 48 h
# [7] = MELAS cybrid and Rieske KO viability enhancers – cell-based, MELAS cybrids, Rieske KO mouse fibroblasts, CellTiter-Glo, primary screen (AID 1508586;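 active = mean z-score across replicates of 1.96 or higher in either the MELAS or the Rieske mutant cell line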;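 also: z relative to plate mean and SD of compound and empty wells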); conditions: low glucose
# [8] = growth inhibition of DIPG cells – cell-based, MIPE4.0 library, CellTiter-Glo luminescence, qHTS (AID 1347066; cut-off not given, nearly all actives have AC50 up to about 30 µM;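 also: cells exposed to compound for 48 hours before readout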); conditions: SU-DIPG-VI viability, CellTiter-Glo ATP luminescence
# [9] = compounds altering HSF1 focus formation in cells – imaging, Selleck Cancer Library (AID 1347162; in the data active = plate-normalised HSF1 focus index below about 0.46); conditions: human cells, HSF1 nuclear foci imaging, at 10 µM; SSMD: measured here: HSF1 foci SSMD mean; cell count: measured here: cell number; plate-normalised HSF1 focus index: stronger effect = lower value
# [10] = drug combination growth inhibition, ovarian cancer – cell-based, oncology-focused library, rucaparib conditional, profiling panel (AID 1508598;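 active = normalized viability below 100% at a tested concentration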); conditions: patient-derived ovarian cancer cells, CellTiter-Glo viability, 144 h, stronger effect = lower value
# [11] = P. berghei load reduction in hepatocytes – cell-based, HepG2, luciferase luminescence, HepG2 viability, primary screen (AID 624349; in the data active = parasite load remaining mostly below about 12%, no sharp cut-off; inactive = mostly above about 10%;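 also: 100% = mean of DMSO negative control wells on the same plate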); conditions: P. berghei liver stage in HepG2, luciferase luminescence, concentration not given here; parasite load remaining: stronger effect = lower value; viability: measured here: HepG2 viability without parasites
# [12] = stronger effect = lower value, cell number ratio, induced over uninduced
# [13] = measured here: relative caspase fold change +Dox/-Dox
# [14] = measured here: total cells with miR-34 induction, stronger effect = lower value
# [15] = measured here: total cells without miR-34 induction
# [16] = MELAS cybrid survival, CellTiter-Glo 48 h, stronger effect = higher value
# [17] = Rieske KO mouse fibroblast survival, CellTiter-Glo 72 h
smiles,measurement,setting,value
CC(C)NC(=O)COc1cccc(-c2nc(Nc3ccc4[nH]ncc4c3)c3ccccc3n2)c1,AC50,[1],5.9 µM (active)
same,AC50,[2],5.25 µM (active)
Cn1cc(-c2cnn3c(N)c(Br)c([C@@H]4CCCNC4)nc23)cn1,AC50,[3],2.09 µM (active)
same,outcome,[4],inactive
CO[C@H]1C[C@@H]2CC[C@@H](C)[C@@](O)(O2)C(=O)C(=O)N2CCCC[C@H]2C(=O)O[C@H]([C@H](C)C[C@@H]2CC[C@@H](OCCO)[C@H](OC)C2)CC(=O)[C@H](C)/C=C(/C)[C@@H](O)[C@@H](OC)C(=O)[C@H](C)C[C@H](C)/C=C\C=CC=C1C,AC50,[3],8.33 µM (active)
same,AC50,[2],23.5 µM (active)
same,AC50,[4],29.5 µM (active)
same,IC50,[5],23.5 µM (active)
O=c1cc(CN2CCOCC2)occ1OCCCCCSc1ccnc2cc(C(F)(F)F)ccc12,outcome,[3],inactive
same,AC50,[1],18.6 µM (active)
same,AC50,[2],23.5 µM (active)
same,AC50,[4],18.6 µM (active)
same,IC50,[5],20.9 µM (active)
same,fold change,[6]; [12],0.876 (inactive)
same,fold change,[6]; [13],0.509
same,cell count,[6]; [14],6290
same,cell count,[6]; [15],7180
same,z-score,[7]; [16],-0.449 (inactive)
same,z-score,[7]; [17],0.747
Cc1c(C)n(Cc2ccc(-c3ccccc3C(=O)O)cc2)c2ccc(C(=O)N[C@@H](C)c3ccc([N+](=O)[O-])cc3)cc12,AC50,[3],0.0372 µM (active)
C[C@@H](N)c1ccc(C(=O)Nc2ccnc3[nH]ccc23)cc1,AC50,[3],0.418 µM (active)
same,outcome,[8],inactive
same,IC50,[5],18.6 µM (active)
COC[C@H](c1ccc(C(F)(F)F)cc1)N1CCN(C2(C)CCN(C(=O)c3c(C)ncnc3C)CC2)C[C@H]1C,AC50,[3],11.8 µM (active)
same,outcome,[8],inactive
CC[C@H](Nc1ncnc2nc[nH]c12)c1nc2cccc(F)c2c(=O)n1-c1ccccc1,AC50,[3],16.6 µM (active)
same,outcome,[1],inactive
same,outcome,[4],inactive
same,outcome,[5],inactive
same,SSMD,[9],2.21
same,cell count,[9],7370
same,plate-normalised HSF1 focus index,[9],1.08 (inactive)
same,viability,"[10]; at 0.000305 µM, OCI-C5x cells, with rucaparib 10 µM, 100% = cells with rucaparib alone",99.3% (active)
same,viability,"[10]; at 0.000305 µM, OCI-C5x cells, without rucaparib",121% (inactive)
same,viability,"[10]; at 0.000305 µM, OCI-P5x cells, with rucaparib 20 µM, 100% = cells with rucaparib alone",96.5% (active)
same,viability,"[10]; at 0.000305 µM, OCI-P5x cells, without rucaparib",104% (inactive)
same,viability,"[10]; at 0.00122 µM, OCI-C5x cells, with rucaparib 10 µM, 100% = cells with rucaparib alone",104% (inactive)
same,viability,"[10]; at 0.00122 µM, OCI-C5x cells, without rucaparib",124% (inactive)
same,viability,"[10]; at 0.00122 µM, OCI-P5x cells, with rucaparib 20 µM, 100% = cells with rucaparib alone",98.6% (active)
same,viability,"[10]; at 0.00122 µM, OCI-P5x cells, without rucaparib",105% (inactive)
same,viability,"[10]; at 0.00488 µM, OCI-C5x cells, with rucaparib 10 µM, 100% = cells with rucaparib alone",108% (inactive)
same,viability,"[10]; at 0.00488 µM, OCI-C5x cells, without rucaparib",116% (inactive)
same,viability,"[10]; at 0.00488 µM, OCI-P5x cells, with rucaparib 20 µM, 100% = cells with rucaparib alone",82.2% (active)
same,viability,"[10]; at 0.00488 µM, OCI-P5x cells, without rucaparib",96.9% (active)
same,viability,"[10]; at 0.0195 µM, OCI-C5x cells, with rucaparib 10 µM, 100% = cells with rucaparib alone",101% (inactive)
same,viability,"[10]; at 0.0195 µM, OCI-C5x cells, without rucaparib",138% (inactive)
same,viability,"[10]; at 0.0195 µM, OCI-P5x cells, with rucaparib 20 µM, 100% = cells with rucaparib alone",87.8% (active)
same,viability,"[10]; at 0.0195 µM, OCI-P5x cells, without rucaparib",105% (inactive)
same,viability,"[10]; at 0.0781 µM, OCI-C5x cells, with rucaparib 10 µM, 100% = cells with rucaparib alone",110% (inactive)
same,viability,"[10]; at 0.0781 µM, OCI-C5x cells, without rucaparib",129% (inactive)
same,viability,"[10]; at 0.0781 µM, OCI-P5x cells, with rucaparib 20 µM, 100% = cells with rucaparib alone",96.3% (active)
same,viability,"[10]; at 0.0781 µM, OCI-P5x cells, without rucaparib",104% (inactive)
same,viability,"[10]; at 0.313 µM, OCI-C5x cells, with rucaparib 10 µM, 100% = cells with rucaparib alone",105% (inactive)
same,viability,"[10]; at 0.313 µM, OCI-C5x cells, without rucaparib",119% (inactive)
same,viability,"[10]; at 0.313 µM, OCI-P5x cells, with rucaparib 20 µM, 100% = cells with rucaparib alone",103% (inactive)
same,viability,"[10]; at 0.313 µM, OCI-P5x cells, without rucaparib",115% (inactive)
same,viability,"[10]; at 1.25 µM, OCI-C5x cells, with rucaparib 10 µM, 100% = cells with rucaparib alone",103% (inactive)
same,viability,"[10]; at 1.25 µM, OCI-C5x cells, without rucaparib",139% (inactive)
same,viability,"[10]; at 1.25 µM, OCI-P5x cells, with rucaparib 20 µM, 100% = cells with rucaparib alone",105% (inactive)
same,viability,"[10]; at 1.25 µM, OCI-P5x cells, without rucaparib",109% (inactive)
same,viability,"[10]; at 5 µM, OCI-C5x cells, with rucaparib 10 µM, 100% = cells with rucaparib alone",110% (inactive)
same,viability,"[10]; at 5 µM, OCI-C5x cells, without rucaparib",133% (inactive)
same,viability,"[10]; at 5 µM, OCI-P5x cells, with rucaparib 20 µM, 100% = cells with rucaparib alone",98.1% (active)
same,viability,"[10]; at 5 µM, OCI-P5x cells, without rucaparib",102% (inactive)
c1ccc(CNCc2ccc(CN3CCCNCCNCCCNCC3)cc2)nc1,outcome,[1],inactive
same,outcome,[2],inactive
same,outcome,[4],inactive
same,outcome,[5],inactive
CN(C)c1cc(NC(=O)CNC(C)(C)C)c(O)c2c1C[C@H]1C[C@H]3[C@H](N(C)C)C(=O)C(C(N)=O)=C(O)[C@]3(O)C(=O)C1=C2O,outcome,[1],inactive
same,outcome,[2],inactive
same,outcome,[4],inactive
Cc1ccc(S(=O)(=O)Nc2cc(C(F)(F)F)ccc2C(=O)Nc2nc(-c3ccccc3)cs2)cc1,AC50,[1],4.17 µM (active)
same,AC50,[2],3.72 µM (active)
same,AC50,[4],3.32 µM (active)
same,IC50,[5],4.68 µM (active)
C=Cc1cc(O)cc2nc(-c3ccc(O)c(F)c3)oc12,outcome,[1],inactive
same,outcome,[2],inactive
same,outcome,[4],inactive
same,outcome,[5],inactive
CCCCOC(=O)NS(=O)(=O)c1sc(CC(C)C)cc1-c1ccc(Cn2ccnc2)cc1,outcome,[1],inactive
same,AC50,[2],20.9 µM (active)
same,AC50,[4],20.9 µM (active)
same,outcome,[5],inactive
CN(C)C(=O)c1cc2cnc(Nc3ccc(N4CCNCC4)cn3)nc2n1C1CCCC1,outcome,[1],inactive
same,outcome,[2],inactive
same,outcome,[4],inactive
same,outcome,[5],inactive
same,fold change,[6]; [12],1 (inactive)
same,fold change,[6]; [13],0.436
same,cell count,[6]; [14],5240
same,cell count,[6]; [15],5220
same,z-score,[7]; [16],-0.462 (inactive)
same,z-score,[7]; [17],-0.582
CN(C)N(C)C(=O)[C@@]1(Cc2ccccc2)CCCN(C(=O)[C@@H](Cc2c[nH]c3ccccc23)NC(=O)C(C)(C)N)C1,outcome,[1],inactive
same,outcome,[2],inactive
same,outcome,[4],inactive
same,outcome,[5],inactive
CC1(C)CCC2(CC1)N[C@@H](C(=O)N[C@@H]1CC[C@@H](C(N)=O)OC1)[C@H](c1ccnc(Cl)c1F)[C@]21C(=O)Nc2cc(Cl)ccc21,AC50,[1],16 µM (active)
same,AC50,[2],16 µM (active)
same,AC50,[4],20.1 µM (active)
same,outcome,[5],inactive
CC(C)C(N)C(=O)OCC(CO)OCn1cnc2c(=O)[nH]c(N)nc21 (stereo unspecified),outcome,[1],inactive
same,outcome,[2],inactive
same,outcome,[4],inactive
same,outcome,[5],inactive
O=C(NO)c1cnc(NC2(c3ccccc3)CC2)nc1,AC50,[1],3.32 µM (active)
same,AC50,[2],2.95 µM (active)
same,AC50,[4],2.95 µM (active)
CCS(=O)(=O)Nc1ccc(Oc2ccc(F)cc2F)c(-c2cn(C)c(=O)c3[nH]ccc23)c1,AC50,[1],0.105 µM (active)
same,AC50,[2],2.95 µM (active)
same,AC50,[4],4.68 µM (active)
Cc1c(C(=O)N2CCOc3ccc(-c4ccc(N)nc4)cc3C2)ccc(S(C)(=O)=O)c1F,AC50,[1],2.95 µM (active)
same,AC50,[2],4.17 µM (active)
NC(=O)c1cccc(-c2cc(Nc3ccc(OC(F)(F)F)cc3)ncn2)c1,parasite load remaining,[11],33% (inactive)
same,viability,[11],100%
same,AC50,[1],20.9 µM (active)
same,AC50,[2],20.9 µM (active)
same,outcome,[8],inactive
same,AC50,[4],20.9 µM (active)
same,IC50,[5],18.6 µM (active)
same,fold change,[6]; [12],0.899 (inactive)
same,fold change,[6]; [13],1.65
same,cell count,[6]; [14],7160
same,cell count,[6]; [15],7960
same,z-score,[7]; [16],-0.11 (inactive)
same,z-score,[7]; [17],-0.362
